From PubChem BioAssay (EPA / NIEHS)
Where “and” joins values, the source holds several entries; their conditions need not be identical. Identical values can stand only once. Where a structure was tested more than once in an assay, its records may differ in their call. Calls of active or inactive are those of the source. The calls were made as follows: active = hit-call score of the fitted dose curve at least 0.9, where 1 is the maximum; inactive = score below 0.9.

How the values were obtained:
[1] = APR_HepG2_P-H2AX_72hr: Apredica 72-hour HepG2 Assay for H2AX Phosphorylation (AID 2282916); details: imaging, actives raise or lower the signal;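 also: phospho-histone H2A.x immunostain intensity per cell marking DNA damage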
How it was run: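 HepG2 cells treated 72 h at 0.39–200 uM, 0.5% DMSO final, duplicates. Formaldehyde-fixed, Triton-permeabilised, immunostained for phospho-H2A.x with Hoechst; fluorescence imaged at 20x, bidirectional fit versus DMSO.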

[2] = APR_HepG2_MitoMembPot_72hr: Apredica 72-hour HepG2 Assay for Mitochondrial Membrane Potential (AID 2282917); details: imaging, actives raise or lower the signal
How it was run: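 HepG2 cells dosed 72 hr with compound at 0.39–200 uM in duplicate, 0.5% v/v DMSO final. Mitochondria stained with 250 nM MitoTracker Red CMXRos for 30 min before formaldehyde fixation, imaged by high-content fluorescence; bidirectional fit versus DMSO.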

[3] = APR_HepG2_MitoticArrest_72hr: Apredica 72-hour HepG2 Assay for Mitotic Arrest (AID 2282918); details: high-content imaging, actives raise or lower the signal
How it was run: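 Read-out is phospho-histone H3 immunofluorescence with Hoechst nuclear segmentation, imaged at 20x. Human HepG2 liver cells received ten concentrations (0.39–200 uM, final DMSO 0.5% v/v) for 72 hr before fixation. Gain or loss of signal was fitted relative to DMSO.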

[4] = APR_HepG2_MicrotubuleCSK_72hr: Apredica 72-hour HepG2 Assay for Microtubule CSK Stabilty (AID 2282919); details: HepG2 microtubule cytoskeleton, high-content imaging, actives raise or lower the signal
How it was run: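 HepG2 cells were exposed 72 hr to compound at 0.39–200 uM in duplicate (0.5% DMSO final), then fixed and permeabilized. Alpha-tubulin immunofluorescence was imaged by high-content microscopy, with bidirectional fitting against DMSO and taxol as positive control.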

[5] = APR_HepG2_StressKinase_72hr: Apredica 72-hour HepG2 Assay for Stress Kinase (AID 2282921); details: HepG2 stress kinase (phospho-c-Jun) imaging, actives raise or lower the signal
How it was run: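 HepG2 cells treated 72 hr with 0.39–200 uM compound, 0.5% v/v DMSO, duplicate wells. After formaldehyde fixation and Triton permeabilization, stained with anti-phospho-c-Jun (1:500) and Cy3 secondary, imaged at 20x. Fitted in both directions against DMSO.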

[6] = APR_HepG2_StressKinase_24hr: Apredica 24-hour HepG2 Assay for Stress Kinase (AID 2282922); details: HepG2 stress kinase (phospho-c-Jun) imaging, actives raise or lower the signal
How it was run: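 HepG2 cells exposed 24 h to 0.39–200 uM compound in duplicate (0.5% v/v DMSO final). Cells fixed in 3.7% formaldehyde, permeabilized and immunostained for phospho-c-Jun; read by high-content fluorescence imaging, fitted bidirectionally against DMSO.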

[7] = APR_HepG2_MitoMass_72hr: Apredica 72-hour HepG2 Assay for Mitochondrial Mass (AID 2282924); details: high-content imaging, actives raise or lower the signal;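 also: MitoTracker Red CMXRos stain intensity per cell imaged as mitochondrial mass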
How it was run: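 HepG2 cells dosed 72 hr at 0.39–200 uM (0.5% DMSO), in duplicate. MitoTracker Red CMXRos 250 nM loaded 30 min before formaldehyde fixation; high-content fluorescence imaging, bidirectional fit versus DMSO.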

[8] = APR_HepG2_NuclearSize_72hr: Apredica 72-hour HepG2 Assay for Nuclear Size (AID 2282925); details: high-content imaging, actives raise or lower the signal
How it was run: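 HepG2 cells dosed 72 h at 0.39–200 uM (10 concentrations, duplicate) in 0.5% v/v DMSO final. Fixed, Hoechst 33342-stained nuclei imaged; nuclear diameter measured by automated image analysis. Bidirectional fit versus DMSO.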

[9] = ATG_CRE_CIS: Attagene CIS-FACTORIAL HepG2 Assay for human cAMP Responsive Element (CRE) binding protein 3 (AID 2282926); details: HepG2 CRE cis-reporter, Attagene multiplexed mRNA; actives raise or lower the signal
How it was run: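 Human liver HepG2, transient MRTU transfection, 24 h compound exposure. Total RNA → oligo(dT) RT → PCR → 6-FAM primer extension → HpaI cut → CE. Activity called both directions vs DMSO.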

[10] = biological target: CCAAT/enhancer-binding protein beta (Homo sapiens) (UniProt P17676); assay: ATG_C_EBP_CIS: Attagene CIS-FACTORIAL HepG2 Assay for human CCAAT/Enhancer Binding Protein (C/EBP) beta (AID 2282927); details: HepG2 Attagene cis-factorial transcription factor reporter; actives raise or lower the signal
How it was run: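 HepG2, transient MRTU transfection, 24 h treatment. RT-PCR plus CE fluorescence; DMSO negative control, bidirectional fit.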

[11] = ATG_CMV_CIS: Attagene CIS-FACTORIAL HepG2 Assay for human CMV (Internal Marker) (AID 2282928); details: HepG2 CMV promoter reporter, transcription factor profiling; actives raise or lower the signal;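 also: endpoint acts as a background internal control marker rather than a target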
How it was run: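 CMV internal-marker background readout in transiently transfected HepG2 cells bearing cis-regulated reporter units. Reporter mRNA is measured 24 h after dosing by RT-PCR and capillary electrophoresis, with bidirectional fitting against DMSO.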

[12] = biological target: Aryl hydrocarbon receptor (Homo sapiens) (UniProt P35869); assay: ATG_Ahr_CIS: Attagene CIS-FACTORIAL HepG2 Assay for human Aryl Hydrocarbon Receptor (Ahr) (AID 2282930); details: HepG2 AhR cis-factorial reporter transcription; actives raise or lower the signal
How it was run: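 Endogenous factor activity is tracked through cis-promoter reporter units transfected into HepG2 cells. Transcript levels at 24 h are read by fluorescent RT-PCR and capillary electrophoresis, with activity in either direction scored relative to DMSO.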

[13] = ATG_AP_2_CIS: Attagene CIS-FACTORIAL HepG2 Assay for human Activator Protein 2 (AP-2) (AID 2282932); details: HepG2 AP-2 cis-reporter, Attagene transcription factor profiling; actives raise or lower the signal
How it was run: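 HepG2 cells transiently transfected with cis-element reporter units and exposed for 24 h. Reporter mRNA measured by RT-PCR, FAM labelling, HpaI digestion and capillary electrophoresis. Changes in either direction fitted relative to DMSO.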

[14] = ATG_BRE_CIS: Attagene CIS-FACTORIAL HepG2 Assay for human Bone Morphogenetic Protein (BMP) Response Element (BRE) (AID 2282933); details: HepG2 BMP response element reporter, Attagene transcription factor profiling; actives raise or lower the signal
How it was run: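 Endogenous transcription factor activity read in transiently transfected HepG2 cells after 24 h chemical exposure. Bidirectional curve fitting against DMSO; readout is reporter transcript level by RT-PCR with capillary electrophoresis of labelled products.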

[15] = APR_HepG2_p53Act_72hr: Apredica 72-hour HepG2 Assay for p53 Activation (AID 2282923); details: high-content imaging, actives raise or lower the signal;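 also: average cellular p53 protein immunofluorescence intensity in HepG2 cells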
How it was run: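 HepG2 cells exposed 72 h to 0.39–200 uM in 0.5% DMSO, duplicates. Fixed, permeabilized cells immunostained for p53 (Cy5) with Hoechst; imaged at 20x, fluorescence analyzed bidirectionally against DMSO.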

[16] = ATG_DR4_LXR_CIS: Attagene CIS-FACTORIAL HepG2 Assay for human Liver X Receptor (LXR), DR4 submotif (AID 2282929); details: HepG2 Attagene DR4 cis-reporter, mRNA transcription; actives raise or lower the signal
How it was run: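 Fluorescence intensity of labelled reporter cDNA fragments, separated by capillary electrophoresis, gives the signal. HepG2 cells bearing cis-regulated reporter constructs were treated 24 h; activity fitted bidirectionally relative to DMSO negative control.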

[17] = biological target: Transcription factor E2F1 (Homo sapiens) (UniProt Q01094); assay: ATG_E2F_CIS: Attagene CIS-FACTORIAL HepG2 Assay for human E2F Transcription Factor 1 (AID 2282935); details: HepG2 Attagene cis-reporter, E2F reporter RNA transcripts; actives raise or lower the signal
How it was run: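 Endogenous E2F1 activity read through cis-promoter reporter units transfected into HepG2. After 24 h compound treatment, reporter mRNA measured by RT-PCR, HpaI digestion and capillary electrophoresis. Bidirectional fit versus DMSO.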

[18] = ATG_AP_1_CIS: Attagene CIS-FACTORIAL HepG2 Assay for human Activator Protein 1 (AP-1) (AID 2282931); details: HepG2 Attagene cis-factorial AP-1 reporter mRNA; actives raise or lower the signal
How it was run: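 Multiplexed HepG2 reporter assay, 24 h dosing. mRNA induction detected by RT-PCR plus capillary electrophoresis. Activity fitted in both directions against DMSO.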

[19] = biological target: Retinoic acid receptor alpha (Homo sapiens) (UniProt P10276); assay: ATG_DR5_RAR_CIS: Attagene CIS-FACTORIAL HepG2 Assay for human Retinoic Acid Receptor Alpha (RARE), DR5 submotif (AID 2282934); details: HepG2 Attagene cis-factorial RARE DR5 reporter, mRNA; actives raise or lower the signal
How it was run: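 After 24 h of chemical exposure, transiently transfected HepG2 cells were lysed for total RNA; the DR5-regulated reporter transcript was quantified via RT-PCR and capillary electrophoresis, with activity fitted bidirectionally against DMSO.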

[20] = APR_HepG2_P-H2AX_24hr: Apredica 24-hour HepG2 Assay for H2AX Phosphorylation (AID 2282920); details: high-content imaging, actives raise or lower the signal
How it was run: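 HepG2, 24 hr, cpd 0.39–200 uM (10 conc, duplicate), DMSO 0.5% v/v final. Fix 3.7% formaldehyde, Triton X-100 permeabilize, anti-phospho-H2A.x 1:200 + Hoechst 2 ug/mL. Imaged, bidirectional fit vs DMSO.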

Measured: AC50

Chain of Transcription factor E2F1 (Homo sapiens) (Q01094 whole entry, looked up): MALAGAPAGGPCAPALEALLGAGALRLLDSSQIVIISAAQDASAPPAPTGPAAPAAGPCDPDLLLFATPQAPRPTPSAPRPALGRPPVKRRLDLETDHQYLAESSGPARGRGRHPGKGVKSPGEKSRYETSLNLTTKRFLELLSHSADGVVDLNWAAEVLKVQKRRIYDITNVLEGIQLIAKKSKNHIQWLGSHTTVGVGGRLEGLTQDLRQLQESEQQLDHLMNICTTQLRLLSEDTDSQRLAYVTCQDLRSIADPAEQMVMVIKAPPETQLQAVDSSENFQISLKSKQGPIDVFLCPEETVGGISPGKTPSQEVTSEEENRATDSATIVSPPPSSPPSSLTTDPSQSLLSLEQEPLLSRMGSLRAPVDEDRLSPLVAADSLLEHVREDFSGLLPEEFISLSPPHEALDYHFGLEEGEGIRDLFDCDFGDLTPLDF
Chain of Aryl hydrocarbon receptor (Homo sapiens) (P35869 whole entry, looked up): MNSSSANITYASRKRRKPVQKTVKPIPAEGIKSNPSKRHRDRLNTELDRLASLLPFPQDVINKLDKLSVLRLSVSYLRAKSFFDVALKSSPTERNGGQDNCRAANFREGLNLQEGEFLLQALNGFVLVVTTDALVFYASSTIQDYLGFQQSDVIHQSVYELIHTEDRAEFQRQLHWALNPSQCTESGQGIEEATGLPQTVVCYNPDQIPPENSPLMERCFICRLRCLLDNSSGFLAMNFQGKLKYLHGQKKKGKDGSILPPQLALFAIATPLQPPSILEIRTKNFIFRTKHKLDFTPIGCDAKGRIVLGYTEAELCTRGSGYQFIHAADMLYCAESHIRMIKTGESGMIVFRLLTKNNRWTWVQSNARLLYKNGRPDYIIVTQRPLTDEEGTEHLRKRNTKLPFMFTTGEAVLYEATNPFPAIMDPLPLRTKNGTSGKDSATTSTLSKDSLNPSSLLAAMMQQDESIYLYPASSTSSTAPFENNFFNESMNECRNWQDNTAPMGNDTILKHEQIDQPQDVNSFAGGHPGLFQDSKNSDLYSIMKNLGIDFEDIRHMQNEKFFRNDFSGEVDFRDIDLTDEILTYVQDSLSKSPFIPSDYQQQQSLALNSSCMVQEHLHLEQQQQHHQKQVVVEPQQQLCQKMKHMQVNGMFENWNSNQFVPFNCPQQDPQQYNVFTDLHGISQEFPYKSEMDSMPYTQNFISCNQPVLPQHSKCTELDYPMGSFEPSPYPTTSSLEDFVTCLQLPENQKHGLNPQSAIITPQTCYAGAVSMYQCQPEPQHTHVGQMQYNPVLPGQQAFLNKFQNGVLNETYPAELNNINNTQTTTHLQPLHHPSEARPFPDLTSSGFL
Chain of CCAAT/enhancer-binding protein beta (Homo sapiens) (P17676 whole entry, looked up): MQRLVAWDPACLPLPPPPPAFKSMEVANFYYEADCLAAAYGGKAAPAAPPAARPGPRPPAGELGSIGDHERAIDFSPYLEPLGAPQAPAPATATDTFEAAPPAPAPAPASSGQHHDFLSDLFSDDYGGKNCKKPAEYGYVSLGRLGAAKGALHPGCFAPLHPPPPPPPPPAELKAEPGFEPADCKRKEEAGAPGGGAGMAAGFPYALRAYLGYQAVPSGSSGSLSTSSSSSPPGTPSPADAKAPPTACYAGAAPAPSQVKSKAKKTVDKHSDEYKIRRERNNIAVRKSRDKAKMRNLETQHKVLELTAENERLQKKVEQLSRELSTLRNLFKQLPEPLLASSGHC
Chain of Retinoic acid receptor alpha (Homo sapiens) (P10276 whole entry, looked up): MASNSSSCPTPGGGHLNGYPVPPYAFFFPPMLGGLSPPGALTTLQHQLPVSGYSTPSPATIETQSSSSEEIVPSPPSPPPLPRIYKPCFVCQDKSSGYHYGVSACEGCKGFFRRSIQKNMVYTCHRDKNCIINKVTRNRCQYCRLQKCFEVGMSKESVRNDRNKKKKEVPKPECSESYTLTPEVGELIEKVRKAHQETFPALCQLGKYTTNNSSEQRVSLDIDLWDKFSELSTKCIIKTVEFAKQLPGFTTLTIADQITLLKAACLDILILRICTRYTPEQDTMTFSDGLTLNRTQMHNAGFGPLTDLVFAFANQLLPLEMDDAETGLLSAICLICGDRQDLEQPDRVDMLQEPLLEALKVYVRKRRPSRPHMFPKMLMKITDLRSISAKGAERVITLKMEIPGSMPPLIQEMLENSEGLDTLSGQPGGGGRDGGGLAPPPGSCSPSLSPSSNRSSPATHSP

O=C(O)c1cccnc1
active: [3] 116 µM
not listed: [15] | [16] | [17] | [18] | [19] | [20]
inactive: all other assays above

O=C1c2c(O)cccc2Cc2cccc(O)c21
active: [2] 19.3 µM
not listed: [8] | [12] | [18] | [19] | [20]
inactive: all other assays above

Cc1cn([C@H]2C=C[C@@H](CO)O2)c(=O)[nH]c1=O
not listed: [6] | [15] | [17] | [19] | [20]
inactive: all other assays above

O=Cc1ccccc1C=O
not listed: [15] | [18] | [20]
inactive: all other assays above

CC(=O)S[C@H](C(=O)N[C@H]1Cc2ccccc2[C@H]2CCC[C@@H](C(=O)O)N2C1=O)C(C)C
not listed: [6] | [17] | [19] | [20]
inactive: all other assays above

O=C(O)CC(O)(CC(=O)O)C(=O)O
inactive: [1] | [2] | [3] | [4] | [5] | [15] | [7] | [8]

O=C(Oc1ccccc1)c1cccc(C(=O)Oc2ccccc2)c1
not listed: [15] | [17] | [18] | [20]
inactive: all other assays above

CC(=O)[C@@]1(O)CC[C@H]2[C@@H]3CCC4=CC(=O)CC[C@]4(C)[C@H]3CC[C@@]21C
not listed: [12] | [15] | [17] | [18] | [20]
inactive: all other assays above

CN(C)C(=O)NC1(c2ccccc2)CCN(CCC[C@]2(c3ccc(Cl)c(Cl)c3)CCCN(C(=O)c3ccccc3)C2)CC1
inactive: [4] | [7] | [11] | [12] | [13] | [14]
active: [1] 15.1 µM | [2] 25.4 µM | [3] 9.82 µM | [5] 25 µM | [15] 10.3 µM | [9] 4.22 µM | [10] 5.22 µM | [16] 4.53 µM | [18] 2.75 µM

COC(=O)CCCC(=O)OC
not listed: [6] | [8] | [12] | [17] | [20]
inactive: all other assays above

C#CC(O)C(CC)CCCC (stereo unspecified)
inactive: [1] | [2] | [3] | [4] | [5] | [7] | [9] | [11] | [14]
active: [10] 128 µM | [16] 161 µM | [13] 163 µM

CC(COCC(C)OC(=O)c1ccccc1)OC(=O)c1ccccc1 (stereo unspecified)
not listed: [15] | [17] | [20]
inactive: all other assays above

Oc1ccccc1O
active: [1] 53.2 µM | [20] 67.9 µM | [11] 25 µM | [18] 13.3 µM
not listed: [2] | [3] | [4] | [7] | [12] | [17]
inactive: all other assays above

CCCC[C@H]1CN(CC2CCOCC2)C(=O)OC12CCN(C1(C)CCN(C(=O)c3c(C)ncnc3C)CC1)CC2
not listed: [8] | [12] | [18] | [19] | [20]
inactive: all other assays above

CCN(CC)CCOc1ccc(C(=C(Cl)c2ccccc2)c2ccccc2)cc1
inactive: [2] | [5] | [6] | [8] | [9] | [10] | [11] | [16] | [18] | [13] | [14] | [19] | [17]
active: [1] 5.35 µM | [3] 11.4 µM | [4] 61.2 µM | [7] 77.9 µM | [9] 12.8 µM | [10] 17.4 µM | [11] 7.17 µM | [16] 3.89 µM and 3.11 µM | [13] 11.4 µM
